Assay outcomes: PubChem BioAssay, Broad Institute
IDE exosite inh – exo-site inhibitors of human IDE, primary screen, biochemical, fluorescence anisotropy, probe displacement. Insulin-degrading enzyme (Homo sapiens), P14735. purified IDE, FL-6b probe fluorescence polarization; hits give low values. z-score at 20 µM. 17,000 tested, 6.3% active. AID 1259349, 2017;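 active means z-score of -3 or lower, meaning strong loss of probe binding signal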;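 further: His-tagged human IDE residues 42-1019 made in E. coli with 30 nM FL-6b probe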
Target sequence (P14735 42-1019 limits assumed): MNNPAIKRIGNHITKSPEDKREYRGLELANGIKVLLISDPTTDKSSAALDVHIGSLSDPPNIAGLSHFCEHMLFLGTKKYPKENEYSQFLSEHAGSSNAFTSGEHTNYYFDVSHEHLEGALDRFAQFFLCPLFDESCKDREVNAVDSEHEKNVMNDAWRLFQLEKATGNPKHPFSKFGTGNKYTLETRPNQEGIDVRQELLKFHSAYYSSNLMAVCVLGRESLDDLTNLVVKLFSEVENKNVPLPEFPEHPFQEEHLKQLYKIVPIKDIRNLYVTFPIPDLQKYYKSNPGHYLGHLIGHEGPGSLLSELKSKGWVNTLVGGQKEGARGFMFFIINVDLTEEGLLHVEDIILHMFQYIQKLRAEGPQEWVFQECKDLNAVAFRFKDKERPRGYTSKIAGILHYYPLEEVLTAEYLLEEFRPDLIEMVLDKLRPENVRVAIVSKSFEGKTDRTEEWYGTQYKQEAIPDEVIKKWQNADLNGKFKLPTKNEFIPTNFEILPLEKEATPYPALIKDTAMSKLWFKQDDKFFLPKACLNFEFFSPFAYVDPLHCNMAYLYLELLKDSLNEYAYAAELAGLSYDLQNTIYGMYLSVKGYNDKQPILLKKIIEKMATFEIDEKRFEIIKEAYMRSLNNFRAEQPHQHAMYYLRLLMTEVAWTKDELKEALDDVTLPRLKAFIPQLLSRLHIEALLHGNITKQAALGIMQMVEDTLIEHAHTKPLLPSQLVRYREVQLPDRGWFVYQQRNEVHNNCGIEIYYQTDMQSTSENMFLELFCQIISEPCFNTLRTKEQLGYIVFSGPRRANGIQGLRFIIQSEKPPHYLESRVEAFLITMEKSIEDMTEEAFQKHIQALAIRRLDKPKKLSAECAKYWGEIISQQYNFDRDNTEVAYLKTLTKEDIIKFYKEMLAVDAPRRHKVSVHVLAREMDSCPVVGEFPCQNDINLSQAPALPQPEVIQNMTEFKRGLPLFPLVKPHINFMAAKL
Of the large screens only hits and unclear results are named; the others gave an inactive call; ! = not active in a repeat. Only a selection was taken, and hits are over-represented in it overall.

N#C[C@@H]1[C@H](c2ccc(C#Cc3ccccc3F)cc2)[C@@H](CO)N1C(=O)c1cccnc1	IDE exosite inh -4
COc1cccc(-c2ccc([C@H]3[C@H]4CN(C(=O)C5CCC5)CC(=O)N4[C@H]3CO)cc2)c1	IDE exosite inh -5.7
COCC#Cc1ccc([C@@H]2[C@H](C#N)N(C(=O)Cc3ccccc3)[C@H]2CO)cc1	none
COc1cccc(S(=O)(=O)N2[C@@H]3CNC[C@H]2C3c2ccc(-c3ccc(C(=O)N(C)C)cc3)cc2)c1 (stereo not given in full)	none
Cc1cccc(-c2ccc([C@@H]3[C@@H](CO)N4CCCCN(C(=O)c5cccnc5)C[C@@H]34)cc2)c1	IDE exosite inh -3.3
O=C(CC1CC1)N1CC(=O)N2[C@@H](CO)[C@@H](c3ccc(C#Cc4ccccc4)cc3)[C@@H]2C1	IDE exosite inh -11
C/C=C/c1ccc([C@H]2[C@@H](CO)N(CCC(F)(F)F)[C@@H]2CNC(=O)C2CCC2)cc1	none
O=C(C1CCCCC1)N1CC(=O)N2[C@H](C1)[C@@H](c1ccc(-c3ccccc3F)cc1)[C@@H]2CO	none
CC(C)NC(=O)N1CCCCN2[C@H](CO)[C@@H](c3ccc(C#CC4CC4)cc3)[C@H]2C1	none
CCS(=O)(=O)N1CC(=O)N2[C@H](CO)[C@@H](c3ccc(C#Cc4cccc(F)c4)cc3)[C@H]2C1	none
N#C[C@@H]1[C@@H](c2ccccc2)[C@@H](CO)N1C(=O)c1cccnc1	none
O=C(Nc1ccc(C(F)(F)F)cc1)N1[C@@H]2CNC[C@H]1C2c1ccc(/C=C/c2ccccc2)cc1 (stereo not given in full)	none
C/C=C/c1ccc(C2[C@@H]3CN(C(=O)Cc4ccccc4)C[C@H]2N3)cc1 (stereo not given in full)	none
C/C=C/c1ccc([C@H]2[C@@H](CO)N(C(C)=O)[C@@H]2CN(CCC)C(=O)C2CCC2)cc1	none
Cc1noc(C)c1S(=O)(=O)Nc1ccc2c(c1)C(=O)N([C@H](C)CO)C[C@H](C)[C@H](CN(C)C(=O)Nc1cccc3ccccc13)OCCCC[C@H](C)O2	none
COc1cccc(C#Cc2ccc([C@@H]3[C@H](CO)N4C(=O)CN(C(C)=O)C[C@@H]34)cc2)c1	IDE exosite inh -15
O=S(=O)(Cc1ccccc1)N1CCCCN2[C@H](C1)[C@H](c1ccc(C#Cc3ccccc3)cc1)[C@@H]2CO	none
Cc1ccccc1-c1ccc(C2[C@@H]3CN(S(=O)(=O)c4ccccc4C)C[C@H]2N3)cc1 (stereo not given in full)	IDE exosite inh -11!
C[C@@H]1CN([C@H](C)CO)C(=O)CCCn2nncc2CO[C@@H]1CN(C)C(=O)Nc1ccc(-c2cccs2)cc1	none
CO[C@H]1CN(C)C(=O)c2ccc(NC(=O)Nc3ccccc3Cl)cc2OC[C@@H](C)NC[C@@H]1C	none
C[C@@H]1CN([C@@H](C)CO)C(=O)c2ccccc2-c2ccccc2CO[C@@H]1CN(C)C(=O)[C@H]1CCCN1C	none
CN(C)CC#Cc1ccc([C@H]2[C@@H](CO)N3CCCCN(CC4CCOCC4)C[C@H]23)cc1	none
CCCC#Cc1ccc([C@H]2[C@H](CO)N3C(=O)CN(C(=O)c4ccccn4)C[C@@H]23)cc1	none
CN1c2ccc(Br)cc2[C@H]2[C@H](CCN2C(=O)C2CCC2)[C@@H]1CO	none
COc1ccc(NC(=O)N2CC(=O)N3[C@H](C2)[C@@H](c2ccc(-c4ccccc4)cc2)[C@@H]3CO)cc1	none
COCC(=O)N1CCC2(CC1)CN[C@@H](CO)c1c2c2ccc(OC)cc2n1C	none
CN(C)C(=O)c1ccc(-c2ccc([C@@H]3[C@@H](CO)N4C(=O)CN(C(=O)C5CC5)C[C@@H]34)cc2)cc1	none
O=C(Nc1cc(F)ccc1F)N1CCCCN2[C@H](CO)[C@H](c3ccc(C4=CCCCC4)cc3)[C@H]2C1	none
O=C(C1CCCCC1)N1CC(=O)N2[C@@H](CO)[C@@H](c3ccc(-c4ccccc4F)cc3)[C@@H]2C1	none
O=C(c1cccc(F)c1)N1CCCCN2[C@H](CO)[C@H](c3ccc(-c4cccnc4)cc3)[C@H]2C1	none
O=C(c1ccncc1)N1CC(=O)N2[C@H](C1)[C@H](c1ccc(/C=C/c3ccccc3)cc1)[C@@H]2CO	none
COCC(=O)N1[C@H](C#N)[C@H](c2ccc(C#Cc3ccccc3F)cc2)[C@H]1CO	none
C[C@@H]1CN([C@H](C)CO)C(=O)c2cc(C#Cc3ccccc3)cnc2O[C@H]1CN(C)C(=O)c1ccccc1	none
COc1cccc(NC(=O)N2CC(=O)N3[C@H](CO)[C@@H](c4ccc(Br)cc4)[C@H]3C2)c1	none
COc1ccc2c3c(n(C)c2c1)[C@H](CO)N(C)CC31CCN(C(=O)c2cccnc2)CC1	none
O=C(c1ccccn1)N1CC(=O)N2[C@H](CO)[C@@H](c3ccc(C#Cc4ccccc4)cc3)[C@H]2C1	IDE exosite inh -9.37
O=C(Nc1ccccc1F)N1[C@@H]2CNC[C@H]1C2c1ccc(-c2cccnc2)cc1 (stereo not given in full)	IDE exosite inh -3.26!
N#C[C@@H]1N[C@@H](CO)[C@H]1c1ccc(-c2ccccc2F)cc1	none
COCC(=O)N1CC(=O)N2[C@@H](CO)[C@@H](c3ccc(-c4ccccc4C)cc3)[C@@H]2C1	IDE exosite inh -13
CC(C)C#Cc1ccc([C@H]2[C@H](CO)N3C(=O)CN(C(=O)c4ccc5c(c4)OCO5)C[C@@H]23)cc1	none
CO[C@@H]1CN(C)C(=O)c2cc(NS(=O)(=O)Cc3ccccc3)ccc2OC[C@@H](C)N(Cc2nccs2)C[C@H]1C	none
Cc1ccc(S(=O)(=O)N2C[C@H](O)COC[C@@H]3O[C@H](CC(=O)NCc4ccc5c(c4)OCO5)CC[C@H]32)cc1	none
COCC#Cc1ccc([C@H]2[C@@H](CO)N3CCCCN(C(=O)Nc4cc(F)ccc4F)C[C@H]23)cc1	none
CC(C)NC(=O)N1CCCCN2[C@@H](CO)[C@@H](c3ccc(Br)cc3)[C@@H]2C1	none
O=C(c1cccnc1)N1CC(=O)N2[C@@H](CO)[C@@H](c3ccc(-c4ccc(F)cc4)cc3)[C@@H]2C1	none
Cc1ccc(S(=O)(=O)N2C[C@@H]3N[C@H](C2)C3c2ccc(/C=C/c3ccccc3)cc2)cc1 (stereo not given in full)	none
O=S(=O)(c1cccs1)N1CCCCN2[C@H](CO)[C@H](c3ccc(/C=C/c4ccccc4)cc3)[C@H]2C1	none
CCCNC(=O)N1CC(=O)N2[C@H](CO)[C@H](c3ccc(-c4cccc(C)c4)cc3)[C@@H]2C1	IDE exosite inh -16
COc1ccccc1S(=O)(=O)N1[C@@H]2CNC[C@H]1C2c1ccc(-c2ccncc2)cc1 (stereo not given in full)	none
COCC(=O)N1[C@H](C#N)[C@@H](c2ccccc2-c2cccc(F)c2)[C@H]1CO	none
N#C[C@H]1[C@@H](c2ccccc2)[C@H](CO)N1C(=O)c1cccnc1	none
O=C(c1cccnc1)N1CC(=O)N2[C@H](C1)[C@@H](c1ccc(-c3ccccc3F)cc1)[C@@H]2CO	none
C/C=C/c1ccc([C@H]2[C@H](CO)N3C(=O)CN(C(=O)Nc4ccc(OC)cc4)C[C@@H]23)cc1	none
C[C@@H]1CCCCO[C@H](CN(C)C(=O)NC2CCCCC2)[C@@H](C)CN([C@H](C)CO)C(=O)c2cc(N(C)C)ccc2O1	none
